# ± gives the standard deviation of the averaged measurements.
# Assays:
# Experiment in all cases: promoter activity interaction Z-score (Lux/OD deviation from empty-vector control); higher = stronger promoter induction by the compound
# [1] = tested on: E. coli BW25113 acrABp lux reporter
# How it was run: (§1)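 OD600 and luminescence of E. coli BW25113 reporter cultures (40 µl LB Lennox, 384-well plates, 37°C) were measured every 30 min for 12 h. Integration ran over 0–8 h for wild type or 1–9 h for deletion strains, and wells with growth below 10% of the median were dropped. The score is the Z-transformed residual of growth-normalised luminescence fitted against a control.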
# [2] = tested on: E. coli BW25113 micFp lux reporter
# How it was run: as §1
# [3] = tested on: E. coli BW25113 ompFp lux reporter
# How it was run: as §1
# [4] = tested on: E. coli BW25113 robp lux reporter
# How it was run: as §1
# [5] = tested on: E. coli BW25113 soxSp lux reporter
# How it was run: as §1
# [6] = tested on: E. coli BW25113 tolCp lux reporter
# How it was run: as §1
# [7] = tested on: E. coli BW25113 marRABp lux reporter
# How it was run: as §1
# [8] = 0.062 µg/ml, genetic background: wild type
# [9] = 0.062 µg/ml, genetic background: ΔmarA
# [10] = 0.062 µg/ml, genetic background: Δrob
# [11] = 0.062 µg/ml, genetic background: ΔsoxS
# [12] = 0.12 µg/ml, genetic background: wild type
# [13] = 0.12 µg/ml, genetic background: ΔmarA
# [14] = 0.12 µg/ml, genetic background: Δrob
# [15] = 0.12 µg/ml, genetic background: ΔsoxS
# [16] = 0.25 µg/ml, genetic background: wild type
# [17] = 0.25 µg/ml, genetic background: ΔmarA
# [18] = 0.25 µg/ml, genetic background: Δrob
# [19] = 0.25 µg/ml, genetic background: ΔsoxS
# [20] = 0.49 µg/ml, genetic background: wild type
# [21] = 0.49 µg/ml, genetic background: ΔmarA
# [22] = 0.49 µg/ml, genetic background: Δrob
# [23] = 0.49 µg/ml, genetic background: ΔsoxS
# [24] = 0.62 µg/ml, genetic background: wild type
# [25] = 0.62 µg/ml, genetic background: ΔmarA
# [26] = 0.62 µg/ml, genetic background: Δrob
# [27] = 0.62 µg/ml, genetic background: ΔsoxS
# [28] = 1.2 µg/ml, genetic background: wild type
# [29] = 1.2 µg/ml, genetic background: ΔmarA
# [30] = 1.2 µg/ml, genetic background: Δrob
# [31] = 1.2 µg/ml, genetic background: ΔsoxS
# [32] = 2.5 µg/ml, genetic background: wild type
# [33] = 2.5 µg/ml, genetic background: ΔmarA
# [34] = 2.5 µg/ml, genetic background: Δrob
# [35] = 2.5 µg/ml, genetic background: ΔsoxS
# [36] = 5 µg/ml, genetic background: wild type
# [37] = 5 µg/ml, genetic background: ΔmarA
compound,measurement,setting,value
CN(C)c1ccc(O)c2c1C[C@H]1C[C@H]3[C@H](N(C)C)C(O)=C(C(N)=O)C(=O)[C@@]3(O)C(O)=C1C2=O [Minocycline],promoter activity interaction Z-score,[1]; [8],-0.0516 ± 0.1
same,promoter activity interaction Z-score,[1]; [9],0.0987 ± 0.99
same,promoter activity interaction Z-score,[1]; [10],0.189 ± 0.07
same,promoter activity interaction Z-score,[1]; [11],-0.577 ± 0.76
same,promoter activity interaction Z-score,[1]; [12],0.0573 ± 0.042
same,promoter activity interaction Z-score,[1]; [13],0.356 ± 1.1
same,promoter activity interaction Z-score,[1]; [14],0.339 ± 0.34
same,promoter activity interaction Z-score,[1]; [15],0.263 ± 0.16
same,promoter activity interaction Z-score,[1]; [16],0.223 ± 0.18
same,promoter activity interaction Z-score,[1]; [17],0.273 ± 0.88
same,promoter activity interaction Z-score,[1]; [18],0.387 ± 0.58
same,promoter activity interaction Z-score,[1]; [19],0.196 ± 0.47
same,promoter activity interaction Z-score,[1]; [20],2.47 ± 0.56
same,promoter activity interaction Z-score,[1]; [21],0.55 ± 0.59
same,promoter activity interaction Z-score,[1]; [22],2.62 ± 0.41
same,promoter activity interaction Z-score,[1]; [23],2.95 ± 1.3
same,promoter activity interaction Z-score,[2]; [8],0.172 ± 0.028
same,promoter activity interaction Z-score,[2]; [9],-0.151 ± 0.19
same,promoter activity interaction Z-score,[2]; [10],0.0108 ± 0.022
same,promoter activity interaction Z-score,[2]; [11],-0.429 ± 0.019
same,promoter activity interaction Z-score,[2]; [12],0.33 ± 0.72
same,promoter activity interaction Z-score,[2]; [13],-0.0481 ± 0.0079
same,promoter activity interaction Z-score,[2]; [14],-0.075 ± 0.12
same,promoter activity interaction Z-score,[2]; [15],0.127 ± 0.026
same,promoter activity interaction Z-score,[2]; [16],0.933 ± 0.82
same,promoter activity interaction Z-score,[2]; [17],-0.106 ± 0.069
same,promoter activity interaction Z-score,[2]; [18],0.138 ± 0.07
same,promoter activity interaction Z-score,[2]; [19],-0.0781 ± 0.17
same,promoter activity interaction Z-score,[2]; [20],1.77 ± 1.9
same,promoter activity interaction Z-score,[2]; [21],0.182 ± 0.15
same,promoter activity interaction Z-score,[2]; [22],0.0732 ± 0.00089
same,promoter activity interaction Z-score,[2]; [23],0.743 ± 0.81
same,promoter activity interaction Z-score,[3]; [8],0.0637 ± 0.43
same,promoter activity interaction Z-score,[3]; [9],-0.699 ± 0.25
same,promoter activity interaction Z-score,[3]; [10],0.129 ± 0.49
same,promoter activity interaction Z-score,[3]; [11],-0.457 ± 0.12
same,promoter activity interaction Z-score,[3]; [12],0.41 ± 0.83
same,promoter activity interaction Z-score,[3]; [13],0.0821 ± 0.38
same,promoter activity interaction Z-score,[3]; [14],0.365 ± 0.77
same,promoter activity interaction Z-score,[3]; [15],0.49 ± 0.25
same,promoter activity interaction Z-score,[3]; [16],0.511 ± 0.43
same,promoter activity interaction Z-score,[3]; [17],-0.386 ± 0.46
same,promoter activity interaction Z-score,[3]; [18],0.978 ± 0.71
same,promoter activity interaction Z-score,[3]; [19],0.461 ± 0.59
same,promoter activity interaction Z-score,[3]; [20],1.65 ± 0.69
same,promoter activity interaction Z-score,[3]; [21],1.7 ± 0.75
same,promoter activity interaction Z-score,[3]; [22],1.71 ± 1.5
same,promoter activity interaction Z-score,[3]; [23],2.93 ± 0.19
same,promoter activity interaction Z-score,[4]; [8],-0.379 ± 0.35
same,promoter activity interaction Z-score,[4]; [9],-0.0848 ± 0.76
same,promoter activity interaction Z-score,[4]; [10],0.746 ± 0.51
same,promoter activity interaction Z-score,[4]; [11],-0.6221 ± 0.0048
same,promoter activity interaction Z-score,[4]; [12],0.195 ± 0.02
same,promoter activity interaction Z-score,[4]; [13],0.369 ± 0.11
same,promoter activity interaction Z-score,[4]; [14],0.83 ± 0.12
same,promoter activity interaction Z-score,[4]; [15],0.357 ± 0.091
same,promoter activity interaction Z-score,[4]; [16],0.736 ± 1.1
same,promoter activity interaction Z-score,[4]; [17],0.349 ± 0.033
same,promoter activity interaction Z-score,[4]; [18],1.12 ± 0.15
same,promoter activity interaction Z-score,[4]; [19],-0.142 ± 0.44
same,promoter activity interaction Z-score,[4]; [20],0.715 ± 0.67
same,promoter activity interaction Z-score,[4]; [21],0.586 ± 0.056
same,promoter activity interaction Z-score,[4]; [22],0.685 ± 1.6
same,promoter activity interaction Z-score,[4]; [23],0.64 ± 1.7
same,promoter activity interaction Z-score,[5]; [8],0.269 ± 0.16
same,promoter activity interaction Z-score,[5]; [9],-0.245 ± 0.04
same,promoter activity interaction Z-score,[5]; [10],0.0739 ± 0.0036
same,promoter activity interaction Z-score,[5]; [11],-0.185 ± 0.069
same,promoter activity interaction Z-score,[5]; [12],0.291 ± 0.56
same,promoter activity interaction Z-score,[5]; [13],0.0029 ± 0.014
same,promoter activity interaction Z-score,[5]; [14],-0.102 ± 0.055
same,promoter activity interaction Z-score,[5]; [15],0.203 ± 0.098
same,promoter activity interaction Z-score,[5]; [16],0.499 ± 0.44
same,promoter activity interaction Z-score,[5]; [17],-0.0485 ± 0.1
same,promoter activity interaction Z-score,[5]; [18],0.0791 ± 0.26
same,promoter activity interaction Z-score,[5]; [19],-0.114 ± 0.015
same,promoter activity interaction Z-score,[5]; [20],0.538 ± 0.72
same,promoter activity interaction Z-score,[5]; [21],0.583 ± 0.97
same,promoter activity interaction Z-score,[5]; [22],0.542 ± 0.91
same,promoter activity interaction Z-score,[5]; [23],0.336 ± 0.25
same,promoter activity interaction Z-score,[6]; [8],-0.706 ± 0.049
same,promoter activity interaction Z-score,[6]; [9],-0.479 ± 0.52
same,promoter activity interaction Z-score,[6]; [10],-0.423 ± 0.84
same,promoter activity interaction Z-score,[6]; [11],-0.991 ± 0.75
same,promoter activity interaction Z-score,[6]; [12],0.000824 ± 0.27
same,promoter activity interaction Z-score,[6]; [13],-0.0931 ± 0.19
same,promoter activity interaction Z-score,[6]; [14],-0.00328 ± 1.2
same,promoter activity interaction Z-score,[6]; [15],0.557 ± 0.39
same,promoter activity interaction Z-score,[6]; [16],-0.22 ± 0.98
same,promoter activity interaction Z-score,[6]; [17],-0.201 ± 0.28
same,promoter activity interaction Z-score,[6]; [18],0.646 ± 0.087
same,promoter activity interaction Z-score,[6]; [19],-0.226 ± 0.84
same,promoter activity interaction Z-score,[6]; [20],-0.114 ± 0.25
same,promoter activity interaction Z-score,[6]; [21],0.0123 ± 0.63
same,promoter activity interaction Z-score,[6]; [22],0.966 ± 0.27
same,promoter activity interaction Z-score,[6]; [23],0.526 ± 0.79
CN[C@@H]1[C@H](O)[C@H](NC)[C@H]2O[C@@]3(O)C(=O)C[C@@H](C)O[C@H]3O[C@@H]2[C@H]1O [Spectinomycin],promoter activity interaction Z-score,[1]; [24],-0.0967 ± 0.053
same,promoter activity interaction Z-score,[1]; [25],0.63 ± 1.1
same,promoter activity interaction Z-score,[1]; [26],-0.155 ± 0.22
same,promoter activity interaction Z-score,[1]; [27],-0.229 ± 0.36
same,promoter activity interaction Z-score,[1]; [28],0.0581 ± 0.015
same,promoter activity interaction Z-score,[1]; [29],1.75 ± 0.53
same,promoter activity interaction Z-score,[1]; [30],-0.245 ± 0.14
same,promoter activity interaction Z-score,[1]; [31],0.468 ± 0.31
same,promoter activity interaction Z-score,[1]; [32],-0.0145 ± 0.16
same,promoter activity interaction Z-score,[1]; [33],0.746 ± 1
same,promoter activity interaction Z-score,[1]; [34],-0.204 ± 0.38
same,promoter activity interaction Z-score,[1]; [35],-0.222 ± 0.034
same,promoter activity interaction Z-score,[1]; [36],0.0345 ± 0.34
same,promoter activity interaction Z-score,[1]; [37],1.39 ± 0.42
same,promoter activity interaction Z-score,"[1]; 5 µg/ml, genetic background: Δrob",0.0966 ± 0.39
same,promoter activity interaction Z-score,"[1]; 5 µg/ml, genetic background: ΔsoxS",0.99 ± 0.69
same,promoter activity interaction Z-score,[7]; [24],0.174 ± 0.026
same,promoter activity interaction Z-score,[7]; [25],0.168 ± 0.75
same,promoter activity interaction Z-score,[7]; [26],0.332 ± 0.41
same,promoter activity interaction Z-score,[7]; [27],-0.125 ± 0.11
same,promoter activity interaction Z-score,[7]; [28],0.433 ± 0.052
same,promoter activity interaction Z-score,[7]; [29],0.324 ± 0.39
same,promoter activity interaction Z-score,[7]; [30],0.402 ± 0.72
same,promoter activity interaction Z-score,[7]; [31],0.018 ± 0.043
same,promoter activity interaction Z-score,[7]; [32],0.0652 ± 0.25
same,promoter activity interaction Z-score,[7]; [33],-0.102 ± 0.25
same,promoter activity interaction Z-score,[7]; [34],-0.0628 ± 0.069
same,promoter activity interaction Z-score,[7]; [35],-0.128 ± 0.04
same,promoter activity interaction Z-score,[7]; [36],0.205 ± 0.44
same,promoter activity interaction Z-score,[7]; [37],0.687 ± 1.1

# Source: the supplement of paper PMC12282887
